# Reference: PubChem BioAssay (EPA / NIEHS)
# Values joined by “and” are separate entries in the source; they are usually repeats but may differ in a detail not shown here. Equal entries are not always repeated. Results filed as inconclusive are left out. A structure can be active in one record and inactive in another. Active and inactive are the calls of the source. The calls were made as follows, unless noted: active = hit-call score of the fitted dose curve at least 0.9, where 1 is the maximum; inconclusive = response in the unintended direction; inactive = score below 0.9.
# Tests used:
# [1] = TOX21_p53_BLA_p2_viability: Viability Assessment in the Tox21 HCT-116 p53 Agonism Beta-lactamase Assay, Phase 2 (AID 2283591);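 also: compound exposure lasted 16 h at 37 °C; actives lower the ATP signal meaning cytotoxicity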
# Summary of the method: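 HCT116 p53-bla cells, 4000/well, dosed after 5 h plating (217-fold dilution of DMSO stocks) and incubated 16 h at 37C. Viability taken as cellular ATP by CellTiter-Glo luminescence after 30 min RT; signal loss marks cytotoxicity.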
# [2] = molecular target: Cellular tumor antigen p53 (Homo sapiens) (UniProt P04637); experiment: TOX21_p53_BLA_p2_ratio: Tox21 HCT-116 p53 Agonism Beta-lactamase Assay, Ratio, Phase 2 (AID 2283592)
# Sequence of Cellular tumor antigen p53 (Homo sapiens) (P04637 whole entry, looked up): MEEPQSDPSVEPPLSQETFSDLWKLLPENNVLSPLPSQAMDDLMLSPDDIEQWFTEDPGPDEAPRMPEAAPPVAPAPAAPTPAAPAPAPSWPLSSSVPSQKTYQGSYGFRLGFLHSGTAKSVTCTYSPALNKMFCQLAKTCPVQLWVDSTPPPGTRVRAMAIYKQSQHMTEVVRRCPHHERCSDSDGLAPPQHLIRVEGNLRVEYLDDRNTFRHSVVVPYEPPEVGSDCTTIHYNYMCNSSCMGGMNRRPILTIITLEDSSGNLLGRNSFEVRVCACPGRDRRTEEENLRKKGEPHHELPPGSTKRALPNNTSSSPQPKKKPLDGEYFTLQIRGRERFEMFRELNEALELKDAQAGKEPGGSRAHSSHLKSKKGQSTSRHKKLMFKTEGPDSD
# Summary of the method: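 Plated HCT116 p53-bla cells (4000/well) received compound after 5 h, then 16 h at 37C/5% CO2. CCF4-AM added, 2 h RT. Ratio of 460 to 530 nm emission taken as the p53 reporter signal.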
# [3] = TOX21_p53_BLA_p3_viability: Viability Assessment in the Tox21 HCT-116 p53 Agonism Beta-lactamase Assay, Phase 3 (AID 2283593);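 also: cells exposed to compound for 16 h before reading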
# Summary of the method: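 HCT116 cells, 4000/well, dosed 5 h after plating by pin transfer (217-fold dilution from DMSO stock) and incubated 16 h at 37C, 5% CO2. Viability read as ATP luminescence with CellTiter-Glo after 30 min at room temperature.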
# [4] = molecular target: Cellular tumor antigen p53 (Homo sapiens) (UniProt P04637); experiment: TOX21_p53_BLA_p3_ratio: Tox21 HCT-116 p53 Agonism Beta-lactamase Assay, Ratio, Phase 3 (AID 2283596)
# Summary of the method: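 Cells were seeded at 4000/well, rested 5 h at 37C, then dosed with DMSO compound solutions (217-fold dilution) for 16 h. CCF4-AM substrate was loaded for 2 h at room temperature, and the 460/530 nm emission ratio was fitted for gain of signal versus DMSO.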
# [5] = TOX21_p53_BLA_p4_viability: Viability Assessment in the Tox21 HCT-116 p53 Agonism Beta-lactamase Assay, Phase 4 (AID 2283597);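 also: hits lower the luminescence signal meaning cytotoxicity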
# Summary of the method: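 Readout: ATP luminescence (CellTiter-Glo), measured 30 min after reagent addition at RT. The reagent followed a 2 h CCF4-AM incubation, and the cells had been exposed to compound for 16 h at 37C.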
# [6] = molecular target: Cellular tumor antigen p53 (Homo sapiens) (UniProt P04637); experiment: TOX21_p53_BLA_p5_ratio: Tox21 HCT-116 p53 Agonism Beta-lactamase Assay, Ratio, Phase 5 (AID 2283599)
# Summary of the method: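 HCT-116 p53-bla cells (4000/well) plated 5 h, dosed with compound (217-fold DMSO dilution) for 16 h at 37 C; CCF4-AM substrate 2 h at room temperature. Activity is the 460/530 nm emission ratio (405 nm excitation), fitted in gain-of-signal direction versus DMSO.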
# [7] = TOX21_p53_BLA_p5_viability: Viability Assessment in the Tox21 HCT-116 p53 Agonism Beta-lactamase Assay, Phase 5 (AID 2283600)
# Summary of the method: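 Workflow: seed 4000 cells per well, wait 5 h, add compounds (DMSO, 217-fold dilution), incubate 16 h, load CCF4-AM 2 h, add CellTiter-Glo, read luminescence after 30 min.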
# [8] = molecular target: Cellular tumor antigen p53 (Homo sapiens) (UniProt P04637); experiment: TOX21_p53_BLA_p4_ratio: Tox21 HCT-116 p53 Agonism Beta-lactamase Assay, Ratio, Phase 4 (AID 2283601)
# Summary of the method: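 HCT-116 p53 beta-lactamase reporter cells (4000/well) preincubated 5 h, then compound (217-fold dilution of DMSO stock) for 16 h at 37C. CCF4-AM substrate added 2 h at room temperature; 460/530 nm emission ratio fitted upward versus DMSO.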
# [9] = molecular target: bovine Estrogen Receptor (ER), ESR1 (gene 407238) (UniProt P49884); experiment: NVS_NR_bER: NovaScreen (NVS) Nuclear Receptor Binding Assay for bovine Estrogen Receptor (ER) (AID 2283345);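 also: actives lower the bound radioligand count which means they displace the ER ligand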
# Sequence of bovine Estrogen Receptor (ER), ESR1 (gene 407238) (P49884 whole entry, looked up): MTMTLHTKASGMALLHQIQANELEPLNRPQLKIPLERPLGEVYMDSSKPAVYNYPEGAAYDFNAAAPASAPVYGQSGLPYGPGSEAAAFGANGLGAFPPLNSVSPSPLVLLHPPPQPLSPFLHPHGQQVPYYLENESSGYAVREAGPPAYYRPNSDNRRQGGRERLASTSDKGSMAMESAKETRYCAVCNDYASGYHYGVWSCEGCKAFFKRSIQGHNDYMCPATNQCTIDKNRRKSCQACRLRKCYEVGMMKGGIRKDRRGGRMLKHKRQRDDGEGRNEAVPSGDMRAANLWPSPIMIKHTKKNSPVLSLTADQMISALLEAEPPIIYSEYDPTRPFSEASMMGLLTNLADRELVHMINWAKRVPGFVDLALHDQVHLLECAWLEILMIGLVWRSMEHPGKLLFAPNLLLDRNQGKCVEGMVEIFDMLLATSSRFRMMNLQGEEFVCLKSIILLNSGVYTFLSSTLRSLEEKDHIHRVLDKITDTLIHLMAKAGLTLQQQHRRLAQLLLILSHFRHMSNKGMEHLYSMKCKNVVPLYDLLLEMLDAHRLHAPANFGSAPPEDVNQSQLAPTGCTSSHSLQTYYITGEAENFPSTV
# Summary of the method: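 Scintillation counting of displaced radioligand gave the readout; bovine uterine membrane extract supplied the receptor. Measured 18 h post-dose, normalized to DMSO baseline. Single 25 uM duplicate screen preceded concentration-response follow-up.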
# [10] = molecular target: Estrogen receptor (Homo sapiens) (UniProt P03372); experiment: NVS_NR_hER: NovaScreen (NVS) Nuclear Receptor Binding Assay for human Estrogen Receptor (ER) (AID 2283348)
# Sequence of Estrogen receptor (Homo sapiens) (P03372 whole entry, looked up): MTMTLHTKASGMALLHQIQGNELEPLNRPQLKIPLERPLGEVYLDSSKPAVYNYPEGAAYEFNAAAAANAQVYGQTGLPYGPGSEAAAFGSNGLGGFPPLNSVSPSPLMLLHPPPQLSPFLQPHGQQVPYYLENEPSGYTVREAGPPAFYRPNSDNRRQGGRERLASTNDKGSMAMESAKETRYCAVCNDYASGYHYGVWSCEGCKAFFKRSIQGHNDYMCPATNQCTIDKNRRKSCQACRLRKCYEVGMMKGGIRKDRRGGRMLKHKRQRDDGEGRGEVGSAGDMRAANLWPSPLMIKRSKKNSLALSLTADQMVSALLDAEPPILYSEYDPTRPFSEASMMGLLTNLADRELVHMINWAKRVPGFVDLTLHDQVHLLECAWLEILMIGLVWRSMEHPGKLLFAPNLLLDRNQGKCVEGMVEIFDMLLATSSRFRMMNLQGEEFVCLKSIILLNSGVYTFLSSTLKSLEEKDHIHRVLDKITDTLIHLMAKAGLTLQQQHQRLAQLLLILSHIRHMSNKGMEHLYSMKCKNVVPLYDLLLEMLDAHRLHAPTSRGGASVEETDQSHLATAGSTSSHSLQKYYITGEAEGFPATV
# Summary of the method: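 MCF7-derived receptor extract, radiolabelled ligand, competitive displacement. Read: scintillation counts at 18 h. DMSO = negative control/baseline. Primary 25 uM duplicate; follow-up concentration–response.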
# [11] = TOX21_PR_BLA_Followup_Agonist_viability: Viability Assessment in the Tox21 HEK293 Progesterone Receptor (PR) Agonism Beta-lactamase Follow-Up Assay (AID 2283935);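 also: signal loss means lower viability so actives are cytotoxic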
# Summary of the method: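 Viability is read as CellTiter-Glo luminescence, where loss of signal indicates cytotoxicity. The cells are PR-UAS-bla HEK293T given compounds for 16 hr at 37C and 5% CO2, in the same wells used for the bla readout.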
# [12] = TOX21_PR_BLA_Followup_Antagonist_viability: Viability Assessment in the Tox21 HEK293 Progesterone Receptor (PR) Antagonism Beta-lactamase Follow-Up Assay (AID 2283936);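 also: cells exposed to compound with R5020 agonist for 16 h; hits lower the luminescence signal meaning cytotoxicity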
# Summary of the method: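 PR-UAS-bla HEK293T cells in medium with 2% charcoal-stripped FBS were treated with compounds plus R5020 for 16 hr at 37C. After the beta-lactamase read, CellTiter-Glo was added to the same wells and luminescence read after 30 min at room temperature.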
# [13] = molecular target: PGR (gene 5241) (UniProt P06401); experiment: TOX21_PR_LUC_Followup_Antagonist: Tox21 HEK293 Progesterone Receptor (PR) Antagonism Luciferase Follow-Up Assay (AID 2283938);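 also: curve fitted upward as signal gain over DMSO baseline despite antagonist label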
# Sequence of PGR (gene 5241) (P06401 whole entry, looked up): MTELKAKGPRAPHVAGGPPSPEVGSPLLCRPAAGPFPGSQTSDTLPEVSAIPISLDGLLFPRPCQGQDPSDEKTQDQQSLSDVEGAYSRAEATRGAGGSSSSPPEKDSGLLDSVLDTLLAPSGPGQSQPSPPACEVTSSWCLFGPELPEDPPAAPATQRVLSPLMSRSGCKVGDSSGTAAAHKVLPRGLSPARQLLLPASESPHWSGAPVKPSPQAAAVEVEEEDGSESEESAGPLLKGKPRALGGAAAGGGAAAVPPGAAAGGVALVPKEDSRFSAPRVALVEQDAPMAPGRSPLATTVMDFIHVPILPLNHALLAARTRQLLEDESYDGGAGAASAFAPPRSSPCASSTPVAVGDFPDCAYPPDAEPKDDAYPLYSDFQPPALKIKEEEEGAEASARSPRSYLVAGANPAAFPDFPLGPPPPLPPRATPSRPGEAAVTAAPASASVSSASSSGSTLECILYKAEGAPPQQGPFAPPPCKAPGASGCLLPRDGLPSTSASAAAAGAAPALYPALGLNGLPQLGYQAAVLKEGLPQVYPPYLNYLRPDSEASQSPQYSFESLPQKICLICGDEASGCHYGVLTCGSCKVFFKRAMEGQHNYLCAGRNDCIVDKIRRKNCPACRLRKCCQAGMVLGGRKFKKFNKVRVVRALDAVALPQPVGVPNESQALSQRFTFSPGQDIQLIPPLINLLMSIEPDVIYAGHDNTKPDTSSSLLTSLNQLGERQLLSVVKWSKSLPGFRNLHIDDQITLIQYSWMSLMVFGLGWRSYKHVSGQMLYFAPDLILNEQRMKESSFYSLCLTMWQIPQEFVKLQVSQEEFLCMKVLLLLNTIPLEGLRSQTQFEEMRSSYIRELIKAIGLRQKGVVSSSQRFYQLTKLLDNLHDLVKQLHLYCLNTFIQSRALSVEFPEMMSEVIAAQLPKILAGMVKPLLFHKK
# Summary of the method: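 Cells are grown 5 days in charcoal-stripped-FBS assay medium, plated, left 5 h, then dosed with compound and incubated 16 h. ONE-Glo reagent is added and luminescence read after 30 min.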
# [14] = TOX21_PR_LUC_Followup_Antagonist_viability: Viability Assessment in the Tox21 HEK293 Progesterone Receptor (PR) Antagonism Luciferase Follow-Up Assay (AID 2283940)
# Summary of the method: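 Loss of CellTiter-Glo ATP signal indicates cytotoxicity in HEK293-PR-A-luc cells grown in 10% charcoal-stripped FBS medium, seeded 3,000 per well and incubated 16 h with compound at 37C.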
# [15] = CCTE_Harrill_HTTr_Viability_MCF7: CCTE's 6-hour Cell Viability Assessment for the High-Throughput Transcriptomics (HTTr) Platform, in MCF-7 cells cultured in DMEM + 10% fetal bovine serum, Harrill Lab (AID 2284010; active = hit-call score of the fitted dose curve at least 0.9, where 1 is the maximum; inactive = score below 0.9)
# Summary of the method: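 Eight-point concentration series, six-hour exposure. Propidium iodide exclusion imaged to assess membrane integrity as a cytotoxicity readout; bidirectional fitting was done with DMSO as negative control and activity baseline.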
# [16] = CCTE_Harrill_HTTr_Apoptosis_MCF7: CCTE's 6-hour Apoptosis Assessment for the High-Throughput Transcriptomics (HTTr) Platform, in MCF-7 cells cultured in DMEM + 10% fetal bovine serum, Harrill Lab (AID 2284011; active = hit-call score of the fitted dose curve at least 0.9, where 1 is the maximum; inactive = score below 0.9)
# Summary of the method: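 MCF-7 (DMEM + 10% FBS), 384-well; 8-pt dilution series, 6 h chemical exposure; caspase-3/7 activation via CellEvent Caspase 3/7 Green, HCI; bidirectional fit vs DMSO.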
# [17] = CCTE_Harrill_HTTr_CellCount_MCF7: CCTE's Cell Proliferation Assessment for the High-Throughput Transcriptomics (HTTr) Platform, Harrill Lab (AID 2284012);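 also: count of Hoechst-stained nuclei per well by high-content imaging in MCF-7 cells; cells exposed to compound for six hours; intended direction is loss of nuclei count meaning fewer cells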
# Summary of the method: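 For this full-screen endpoint, MCF-7 cultures received eight compound dilutions for six hours. Well nuclei counts from Hoechst imaging were analyzed relative to DMSO.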
smiles,measurement,setting,value
C=C1CC[C@H](O)C/C1=C/C=C1\CCC[C@]2(C)[C@@H]([C@H](C)CCCC(C)C)CC[C@@H]12,AC50,[1],77.7 µM (active)
same,outcome,[1],inactive
same,outcome,[2],inactive
same,AC50,[3],63.2 µM (active) and 34.4 µM (active)
same,outcome,[4],inactive
same,AC50,[5],45.7 µM (active) and 37.2 µM (active)
same,outcome,[6],inactive
same,AC50,[7],73.6 µM (active)
same,outcome,[7],inactive
same,AC50,[8],76.7 µM (active)
same,outcome,[8],inactive
C[C@H](CCC(=O)O)[C@H]1CC[C@H]2[C@@H]3CC[C@@H]4C[C@H](O)CC[C@]4(C)[C@H]3C[C@H](O)[C@]12C,AC50,[1],80.9 µM (active)
same,outcome,[1],inactive
same,AC50,[3],73.6 µM (active)
same,outcome,[3],inactive
same,AC50,[4],87.3 µM (active)
same,outcome,[4],inactive
same,AC50,[5],75.1 µM (active) and 36.4 µM (active)
same,AC50,[6],86.7 µM (active)
same,outcome,[6],inactive
same,AC50,[7],84.4 µM (active)
same,outcome,[7],inactive
same,AC50,[8],87.2 µM (active)
same,outcome,[8],inactive
Oc1ccc2c(c1)Cc1ccccc1-2,AC50,[9],36.3 µM (active)
same,AC50,[10],25 µM (active)
same,outcome,[11],inactive
same,outcome,[12],inactive
same,AC50,[13],38.1 µM (active)
same,outcome,[14],inactive
same,outcome,[15],inactive
same,outcome,[16],inactive
same,outcome,[17],inactive
